Source: PubChem
Sfp inh: qHTS Assay for Inhibitors of Bacillus subtilis Sfp phosphopantetheinyl transferase (PPTase); AID 1490, 2009; hit rate 3.5% among 310,000; Potency, µM, for the others: largest response in the series, negative = inhibition, usual class: inhibitors; Biochemical Sfp PPTase activity, qHTS; 4'-phosphopantetheinyl transferase ffp (Bacillus subtilis), Q9F4F7;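 also: the enzyme is Sfp with the accession as filed and its product quenches rhodamine fluorescence; 0% = enzyme reaction without inhibitor and -100% = no enzyme wells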
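Buffer: 50 mM Hepes-Na pH 7.6, 10 mM MgCl2, 0.01% Nonidet P-40, 0.01% BSA. Enzyme 15 nM, pre-exposed to compound 15 min; substrates then added and fluorescence change tracked over 30 min.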
G9a block: qHTS Assay for Inhibitors of Histone Lysine Methyltransferase G9a | Histone-lysine N-methyltransferase EHMT2 (Homo sapiens), Q96KQ7 | G9a H3K9 monomethylation, AlphaScreen, 2 h | Potency, µM (doses to about 102 µM), inactives show at the highest dose activity, negative = inhibition, actives largely listed as inhibitors | hit rate 8.8% among 350,000 | AID 504332, 2011; also: % is scaled to controls: 0 for no effect and ±100 for the full control effect; nearly all actives have a fitted effect of over 75% in size
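Quantitative HTS format: methyltransferase activity on a biotin-tagged H3K9 peptide is measured by AlphaScreen, using a rabbit anti-monomethyl-H3K9 antibody with streptavidin donor and anti-IgG acceptor beads. Final levels are 20 nM enzyme, 500 nM peptide, 20 uM SAM; 2 h RT.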
L3MBTL1 block: qHTS Assay for the Inhibitors of L3MBTL1; Lethal(3)malignant brain tumor-like protein 1 (Homo sapiens), Q9Y468; Potency, µM (doses to about 57.1 µM), for the others: at the top dose activity, negative = inhibition, actives largely listed as inhibitors; hit rate 0.66% among 230,000; AlphaScreen L3MBTL1–H3K9me1 peptide binding; also: % is scaled to controls: 0 for no effect and ±100 for the full control effect; nearly all actives have a fitted effect of over 60% in size
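AlphaScreen proximity signal between nickel-chelate acceptor and streptavidin donor beads (final 10 ug/mL) reports binding of 50 nM L3MBTL1 to 75 nM biotin-H3 K9me1 peptide; complex incubated with compounds 30 min at room temperature; cefsulodin titration as control.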
HP1b chromo inh: HTS for Inhibitors of HP1-beta Chromodomain Interactions with Methylated Histone Tails; Potency, µM (top dose mostly 114 µM), inactives show top-dose activity change, negative = inhibition, actives largely listed as inhibitors; hit rate 0.56% among 390,000; AID 540317, 2011; AlphaScreen HP1-beta / biotin-H3K9me3 peptide binding; Chromobox protein homolog 1 (Homo sapiens), P83916; also: nearly all actives have a fitted effect of over 70% in size
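Compound inhibition of the preformed complex between 50 nM HP1-beta and 50 nM biotinylated H3K9me3 peptide was read by AlphaScreen. Buffer was PBS pH 7.4 with 0.01% Tween-20. Incubations ran 30 min at room temperature, with 10 ug/mL donor/acceptor beads.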
BAZ2B block: qHTS Assay for Inhibitors of BAZ2B | Bromodomain adjacent to zinc finger domain protein 2B (Homo sapiens), Q9UIF8 | AlphaScreen BAZ2B-H3K14Ac peptide displacement | Potency, µM (highest dose often 114 µM), for inactives: at the top dose activity change, negative = inhibition, usual class: inhibitors | hit rate 4.4% among 360,000; also: % is scaled to controls: 0 for no effect and ±100 for the full control effect; nearly all actives have a fitted effect of over 60% in size
Target sequence (Q9UIF8 whole entry, looked up, the tested form may be a part): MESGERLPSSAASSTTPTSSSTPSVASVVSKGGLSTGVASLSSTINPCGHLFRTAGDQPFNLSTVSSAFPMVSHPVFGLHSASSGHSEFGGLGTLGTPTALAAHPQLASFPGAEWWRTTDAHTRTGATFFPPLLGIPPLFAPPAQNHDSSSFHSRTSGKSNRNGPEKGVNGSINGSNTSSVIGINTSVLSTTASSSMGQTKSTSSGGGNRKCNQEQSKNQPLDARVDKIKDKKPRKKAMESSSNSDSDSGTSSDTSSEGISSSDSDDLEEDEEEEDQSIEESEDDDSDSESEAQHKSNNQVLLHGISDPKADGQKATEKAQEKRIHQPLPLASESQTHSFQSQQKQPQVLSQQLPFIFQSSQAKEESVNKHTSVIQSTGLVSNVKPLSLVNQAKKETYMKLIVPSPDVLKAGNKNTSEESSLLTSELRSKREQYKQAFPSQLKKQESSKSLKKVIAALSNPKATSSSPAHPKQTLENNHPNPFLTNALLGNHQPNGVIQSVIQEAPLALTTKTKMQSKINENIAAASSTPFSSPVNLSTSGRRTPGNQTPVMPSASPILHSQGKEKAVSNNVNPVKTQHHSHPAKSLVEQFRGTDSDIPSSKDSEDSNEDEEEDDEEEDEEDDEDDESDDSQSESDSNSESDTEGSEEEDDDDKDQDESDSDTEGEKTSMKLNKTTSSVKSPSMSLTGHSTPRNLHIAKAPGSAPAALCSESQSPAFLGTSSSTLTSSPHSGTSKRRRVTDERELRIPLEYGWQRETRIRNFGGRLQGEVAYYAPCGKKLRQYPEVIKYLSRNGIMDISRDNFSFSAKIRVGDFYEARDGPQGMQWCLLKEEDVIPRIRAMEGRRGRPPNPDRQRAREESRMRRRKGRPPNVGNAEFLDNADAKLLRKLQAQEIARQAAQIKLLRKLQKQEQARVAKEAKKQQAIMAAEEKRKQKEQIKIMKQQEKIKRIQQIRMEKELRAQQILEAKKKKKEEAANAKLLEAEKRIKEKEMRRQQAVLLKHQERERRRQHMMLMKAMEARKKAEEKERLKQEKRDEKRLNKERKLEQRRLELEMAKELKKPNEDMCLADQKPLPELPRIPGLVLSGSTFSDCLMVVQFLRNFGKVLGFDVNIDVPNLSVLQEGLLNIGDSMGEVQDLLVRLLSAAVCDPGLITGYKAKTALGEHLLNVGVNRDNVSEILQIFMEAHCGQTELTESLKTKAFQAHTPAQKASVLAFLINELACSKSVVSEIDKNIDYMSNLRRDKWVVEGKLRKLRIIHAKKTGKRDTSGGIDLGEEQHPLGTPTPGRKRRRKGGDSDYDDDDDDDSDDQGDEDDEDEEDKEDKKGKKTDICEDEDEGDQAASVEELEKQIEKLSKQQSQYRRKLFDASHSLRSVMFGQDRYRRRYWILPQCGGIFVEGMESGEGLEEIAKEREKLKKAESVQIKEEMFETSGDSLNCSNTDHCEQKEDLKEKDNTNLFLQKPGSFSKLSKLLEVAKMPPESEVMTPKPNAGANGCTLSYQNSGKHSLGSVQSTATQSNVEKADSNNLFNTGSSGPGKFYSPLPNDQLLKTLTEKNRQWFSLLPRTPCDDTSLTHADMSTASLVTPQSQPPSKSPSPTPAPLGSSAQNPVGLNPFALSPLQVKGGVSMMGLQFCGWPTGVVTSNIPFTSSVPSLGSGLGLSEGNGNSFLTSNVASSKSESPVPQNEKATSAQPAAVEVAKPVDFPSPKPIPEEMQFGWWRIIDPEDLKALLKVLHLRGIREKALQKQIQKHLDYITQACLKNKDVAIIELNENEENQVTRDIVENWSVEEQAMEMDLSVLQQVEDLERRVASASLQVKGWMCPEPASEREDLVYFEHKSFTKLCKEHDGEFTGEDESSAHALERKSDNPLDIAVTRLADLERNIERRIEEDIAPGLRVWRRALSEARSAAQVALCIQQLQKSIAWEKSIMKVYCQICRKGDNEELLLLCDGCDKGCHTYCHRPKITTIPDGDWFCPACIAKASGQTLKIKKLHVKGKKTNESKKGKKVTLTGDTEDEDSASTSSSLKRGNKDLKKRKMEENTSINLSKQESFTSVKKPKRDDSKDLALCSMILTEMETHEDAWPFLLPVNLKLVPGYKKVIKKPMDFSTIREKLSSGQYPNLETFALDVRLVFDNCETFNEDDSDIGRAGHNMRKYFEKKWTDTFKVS
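Inhibition is scored as reduced AlphaScreen emission. The BAZ2B/b-H3(5-23)K14Ac complex (50 nM each) in PBS pH 7.4, 0.01% Tween-20 meets compound (up to 110 uM) for 30 min at RT before bead addition.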
JMJD2A Tudor inh: qHTS Assay for Inhibitors of JMJD2A-Tudor Domain | AlphaScreen JMJD2A-Tudor / H3K4me3 peptide binding | Potency, µM (series often up to 114 µM), without a hit: at the top dose activity change, negative = inhibition, actives largely listed as inhibitors | hit rate 4.4% among 390,000; also: % is scaled to controls: 0 for no effect and ±100 for the full control effect; nearly all actives have a fitted effect of over 50% in size
Numbers without * were called inactive; ? = inconclusive; nt = no result given; ! = a repeat was not active; [ ] = another dose, or the depositor's remark. The list is not random: actives were taken first. Their share in the collection is about 12%. Calls follow the shape of the dose curve; as a rule, active = well fitted curve in the direction sought with a large enough effect; inconclusive = small, poorly fitted or top-dose-only effect, or another doubt; inactive = no such curve, though single readings can be large; an effect the other way counts as inactive or inconclusive. Potency is read from the fitted curve at half-maximal effect.

SMILES	Sfp inh	G9a block	L3MBTL1 block	HP1b chromo inh	BAZ2B block	JMJD2A Tudor inh
Cc1csc(B(O)O)c1	40.6%	nt	nt	20.7%	nt	-17.7%
NS(=O)(=O)c1ccc(-c2ccc(C=C3C(=O)NC(=O)NC3=O)o2)cc1	14.1µM*	10µM*	10.5%	12.2%	-34.3%	?
Cc1[nH]c2ccc(OCc3ccccc3)cc2c1CCN	-0.1%	50.1µM*	-29.6%	?	?	?
CCN1C(=O)/C(=C\c2ccc([N+](=O)[O-])s2)C(=O)NC1=S	10µM*	2.82µM*	nt	nt	10µM*	nt
O=c1[nH]c(=O)n(CCC2=CCCCC2)c(O)c1/C=N/Nc1cccc2ccccc12	-26.5%	1.78µM*	nt	31.6µM*	?	-10.3%[11.4 µM]
CC(N)c1cccc(Cl)c1Cl (stereo unspecified)	nt	8.5%[59 µM]	nt	nt	nt	nt
CCCCCCCCCCCCCCC[C@@H](O)[C@@H](N)COP(=O)(O)O	-6.3%	nt	nt	nt	nt	nt
CC(C)C[C@H]1C(=O)N2CCCC2[C@]2(O)O[C@](NC(=O)[C@@H]3C=C4c5cccc6[nH]c(Br)c(c56)C[C@H]4N(C)C3)(C(C)C)C(=O)N12 (stereo partly specified)	44.7µM*	22.4µM*	nt	nt	nt	nt
N[C@H]1C[C@H]1c1ccccc1	10.3%	-42.9%[12.7 µM]	nt	nt	nt	nt
NC[C@H](CS(=O)(=O)O)c1ccc(Cl)cc1	-10.2%	nt	nt	nt	nt	nt
Cc1ccc(N2C(=O)NC(=O)/C(=C/c3ccc(OC(=O)c4cccs4)cc3)C2=O)cc1	44.7µM*	12.6µM*	-4.6%	42.7%	7.6%	89.1µM*
CC(C)=CCCC1(C)C=Cc2c(O)c3c(c(CC=C(C)C)c2O1)OC12C(CC4CC1C(C)(C)OC2(C/C=C(/C)C(=O)O)C4O)C3=O (stereo unspecified)	-15.0%	-6.8%[2.33 µM]	nt	nt	nt	nt
COc1cc(OC)cc(C(=O)NC(=S)N2C[C@H]3C[C@H](C2)c2cccc(=O)n2C3)c1	-22.9%	50.1µM*	-2.1%	1.9%	?	-27.9%
COc1ccc2[nH]c(C)c(CCN3CCC(=O)C(C)C3C)c2c1 (stereo unspecified)	5.0%	?	-9.1%	14.4%	?	?
CC(C)C[C@H]1C(=O)N2CCC[C@@H]2[C@]2(O)O[C@](NC(=O)[C@H]3C=C4c5cccc6[nH]c(Br)c(c56)C[C@H]4N(C)C3)(C(C)C)C(=O)N12	-11.1%	?	nt	nt	nt	nt
COc1cccc(CNC(=O)CSc2ccc(-c3ccco3)nn2)c1	22.4µM*	28.2µM*	nt	21.3%	?	-22.8%
CN(C)C(=O)Nc1ccc(-n2nc(C(C)(C)C)oc2=O)c(Cl)c1	6.9%	nt	nt	nt	nt	nt
CCC1CN2CCC1CC2C(O)c1ccnc2ccc(OC)cc12 (stereo unspecified)	14.0%	6.2%[2.33 µM]	nt	nt	nt	nt
c1ccc2c(CCNC3CCCCC3)c[nH]c2c1	50.1µM*	12.6µM*	-20.0%	79.4µM*	?	31.6µM*
NP(=O)(Oc1ccccc1)c1ccccc1 (stereo unspecified)	nt	nt	nt	17.0%	nt	-20.1%
ClC1=C(Cl)C(Cl)=C(Cl)C1=C/C=C/c1ccccc1	-8.8%	3.16µM*	-23.0%	6.31µM*	3.55µM*	5.62µM*
Cc1ccc(CN2CC3CC(C2)c2cccc(=O)n2C3)cc1 (stereo unspecified)	12.7%	-34.4%[12.7 µM]	nt	16.1%	-7.7%	-25.8%
CCCN1CCC[C@@H]2Cc3n[nH]cc3C[C@H]21	nt	21.9%[12.7 µM]	nt	nt	nt	nt
c1ccc(N2CC3(CCNCC3)C2)nc1	-21.6%	-7.6%[12.7 µM]	nt	nt	nt	nt
COc1ccc(OCC(=O)N2CCN(C3CCC(c4ccccc4)CC3)CC2)cc1 (stereo unspecified)	-1.0%	?	-4.6%	?	50.1µM*	20µM*
SMILES	Sfp inh	G9a block	L3MBTL1 block	HP1b chromo inh	BAZ2B block	JMJD2A Tudor inh
C=C1C([C@@]2(C)C(OC(C)=O)CC(=O)O[C@@](C)(COC(C)=O)C2CC(=O)OC)C(OC=O)C(OC(=O)C(OC(C)=O)C(C)CC)[C@]2(C)C(c3ccoc3)CC(=O)C12O (stereo partly specified)	10.7%	-27.9%[2.33 µM]	nt	nt	nt	nt
CCCCCc1nc2ccccc2c(=O)n1-c1ccc(C)cc1	nt	-0.4%[59 µM]	nt	34.9%	0.0%	16.6%
COC(=O)C(O)C(O)(CCC(C)C)C(=O)OC1C(OC)=CC23CCCN2CCc2cc4c(cc2C13)OCO4 (stereo unspecified)	11.3%	30.9%[59 µM]	nt	nt	nt	nt
COc1ccc(F)cc1CN1CCN(C(=O)CCC(=O)Nc2nnc(CC(C)C)s2)CC1	12.6%	-4.0%	nt	39.5%	3.9%	-1.9%
CNc1ccc2nc3ccccc3[n+](C)c2c1	-24.8%	-33.3%[2.33 µM]	nt	?	35.5µM*	-33.3%
COc1ccc(NC(=O)c2ccco2)cc1NC(=O)COc1cccc(C)c1C	nt	13.8%[59 µM]	nt	?	-0.5%	-17.9%
CC1=CC(=O)c2c(O)cccc2C1=O	35.5µM*!	-98.3%[2.33 µM]	nt	nt	nt	nt
CC1=NN(c2ccccc2)C(=O)C1/C=C1\C(=O)NC(=O)N(c2ccc(C)c(C)c2)C1=O (stereo unspecified)	-20.4%	44.7µM*	nt	-13.8%	?	-4.8%[11.4 µM]
CN1C(=O)C(C2c3ccccc3C(=O)N2Cc2ccccc2)C(=O)N(C)C1=O (stereo unspecified)	-12.6%	?	nt	17.4%	79.4µM*	-28.5%
O=C(NCCc1ccc(Cl)cc1)C(=O)NCC(c1cccs1)S(=O)(=O)c1cccs1 (stereo unspecified)	nt	0.7%[59 µM]	nt	52.8%	1.1%	-4.9%
CCOC(=O)c1cc(C)sc1/N=C/C1C(=O)NC(=S)NC1=O	20µM*	39.8µM*	-16.6%	-16.0%	-33.4%	?
Cc1ccc(OCCOc2cccc(C=C3C(=O)NC(=O)NC3=O)c2)c(C)c1	50.1µM*	28.2µM*	26.3%	67.8%	?	35.5µM*
CCCCCCCCCCCCCC(=O)O[C@@H]1[C@@H](C)[C@@]2(O)[C@@H](C=C(CO)C[C@@]3(O)C(=O)C(C)=C[C@@H]23)C2C(C)(C)[C@@]21OC(C)=O (stereo partly specified)	nt	7.94µM*!	nt	nt	nt	nt
